Out of some 1,800 compounds screened, fewer than 10 were called active. Roughly 16% stayed inconclusive and do not appear here.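 How the source made its calls: active means compound lowering the normal-ribosome reporter at least twice as much as the humanized-ribosome reporter, growth loss under a set limit; inconclusive means no clear call, values can overlap the other calls; inactive means the rest.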 A selection follows. Measured potencies and affinities stand elsewhere.
experiment: growth inhibition of wild-type GFP E. coli versus G2058-humanized strain, dose response, G2058 mutant RFP vs wild-type GFP, cherry-pick, two tests (AID 1035470); settings: E. coli WT-GFP vs G2058-humanized RFP, fluorescence, 24 h; series mostly up to 50 µM; activity change, negative = inhibition: at the top concentration

Activity change, negative = inhibition, inactive:
O=C(CN1CCCCC1)Nc1ccccc1-c1ccccc1 -10.8
CN(Cc1ccc(Cl)s1)C(=O)CNC(=O)CNC(=O)c1ccc(Cl)cc1Cl 3.86
Cn1c(SCC(=O)Nc2ccccc2-c2ccccc2)nnc1-c1ccco1 -4.34
O=C(CCCOc1ccccc1)NCCc1nc2ccccc2[nH]1 -0.129
O=C(Cc1cccc(NC(=O)C2CCN(C(=O)C3CCCCC3)CC2)c1)Nc1cccc(C(=O)N2CCCC2)c1 -6.01
COc1ccc(-c2noc(=O)n2Cc2ccccc2Cl)cc1 4.24
CN1CCSc2ccc(C(=O)Nc3cccc(F)c3)cc21 -9.02
CC(C)c1ccc(-c2nc3ccccc3s2)cc1 2.01
Cc1ccc(-n2cc(CNCCN3CCOC3=O)c(-c3ccc(F)cc3)n2)cc1 11.8
Cc1ccc(NC(=O)c2ccc3ncsc3c2)cc1S(=O)(=O)N(C)C 5.11
CN(Cc1ccc([N+](=O)[O-])cc1)c1ccccc1 -8.41
COc1ccc(CN2CCNC(=O)C2CC(=O)NCCCC2CCCC2)c(C)c1C (stereo not drawn) 0.654
O=C1CCCCC1Nc1ccc(Br)cc1 (stereo not drawn) -10.6
C[C@@H]1CCCCO[C@@H](CN(C)C)[C@@H](C)CN([C@H](C)CO)C(=O)c2cc(NC(=O)Nc3cccc4ccccc34)ccc2O1 25
COc1ccc(NC(=O)CSc2n[nH]c(-c3ccncc3)n2)c([N+](=O)[O-])c1 -4.21
Brc1ccc(Nc2ncnc3[nH]ncc23)cc1 -3.7
Cc1cccc(-c2ccc([C@@H]3[C@@H](CO)N4CCCCN(S(=O)(=O)c5ccccc5C)C[C@H]34)cc2)c1 -11.1
C[C@@H]1CN([C@@H](C)CO)S(=O)(=O)c2ccc(Br)cc2O[C@H]1CN(C)C(=O)c1ccccc1 -10.1
Cc1cc(C)c(OCCN(C)Cc2ccccc2)c(Br)c1 -12.5
C[C@@H](Nc1nc(-c2ccccc2)nc2c1oc1ccccc12)C(=O)O -7.93
CCOC(=O)c1ccc(NC(=O)c2ccc(OC(C)C)c(OC)c2)cc1 -18.6
O=C(C[n+]1ccc(Cc2ccccc2)cc1)Nc1ccc([N+](=O)[O-])cc1Cl -9.82
O=C(OCC1COc2ccccc2O1)c1ccccc1F (stereo not drawn) -7.69
O=C(Nc1ccc(-c2nnc3n2CCCCC3)cc1)c1cc2ccccc2o1 -22.2
COc1ccc(NC(=O)c2cccc(Oc3ccc([N+](=O)[O-])cc3Cl)c2)cc1 -9.48
COc1cccc(NC(=O)c2ccc(-c3ccc([N+](=O)[O-])cc3)o2)c1 -18.6
O=C1CSC(c2cccnc2)N1Cc1ccc(Cl)c(Cl)c1 (stereo not drawn) -1.51
COc1ccccc1NC(=O)N1CCCCN2[C@@H](CO)[C@H](c3ccc(C#Cc4ccccc4)cc3)[C@@H]2C1 -7.55
C#CC(C)(C)NC(=O)c1ccc(-c2ccccc2F)cc1 -16
CS(=O)(=O)Nc1ccccc1C(=O)NCCSc1ccccc1 -4.79
COc1ccc(-c2cc(C(=O)O)nc3ccc4ccccc4c23)cc1OC -13
Oc1ccc(-c2csc(Nc3ncccn3)n2)cc1 -19.3
CN(C)S(=O)(=O)c1ccc2oc(SCC(=O)NCC(F)(F)F)nc2c1 14.7
